Assay outcomes: PubChem BioAssay, Johns Hopkins Ion Channel Center
Shown are actives, neighbours in structure and some others; about 1.6% of the full set was active somewhere.
KCNQ2 pot: KCNQ2 (rat) channel potentiation. O88943. CHO-K1 KCNQ2, FluxOR thallium flux fluorescence; hits give high values. B-score at 10 µM. 0.54% of 310,000 active. AID 2239;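 active = fluorescence ratio B-score at least 3 SD of library B-scores, with initial fluorescence B-score within 3 of them, cut at about 5.3 in these data; same plate scores as AID 2156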;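 note: B-score of peak minus minimum over baseline fluorescence ratio after K+ and Tl+ stimulus; positive B-score means potentiation of KCNQ2 with more thallium influx and brighter signal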
KCNQ2 inh: inhibitors of rat KCNQ2 potassium channel; O88943; CHO-K1 KCNQ2, FluxOR thallium flux, 20 min; hits give low values; B-score at 10 µM; 1.1% of 310,000 active; AID 2156;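 active = fluorescence ratio B-score at most minus 3 library SDs, with starting brightness B-score within 2 library SDs, cut at about -5.5 in these data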
Kir21 confirm: confirmation of mouse Kir2.1 potassium channel inhibitors | shares compounds with KCNQ2 pot | Kir2.1-expressing cells, FluxOR thallium flux fluorescence; hits give low values | Tl flux remaining, % of negative control (hits give low values), % at 10 µM | 41% of 2,300 active;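 active = Primary-screen hit whose thallium flux fell at least 3 control SD below untreated wells in both duplicates, with normal baseline fluorescence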
HEK293 Tl flux: parental HEK293 activity in Kir2.1 inhibitor counter-screen; shares compounds with KCNQ2 pot; FluxOR signal as % of negative control (100 = no effect), % at 10 µM; 19% of 2,300 active; parental HEK293 cells, FluxOR thallium flux fluorescence; 0% = unstimulated blank wells;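 active = dye signal at least 3 control SD above or below untreated wells in both duplicates, raw fluorescence within 3, either direction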;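 note: percent is based on the flux ratio of peak minus minimum fluorescence over baseline F0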
CHO-K1 ctr: parental CHO-K1 activity in KCNQ2 potentiator counter-screen | shares compounds with KCNQ2 pot | parental CHO-K1 cells, FluxOR thallium flux fluorescence; zero = vehicle mean+3SD, 100% = vehicle-minus-blank window | activity increase over 3SD of controls, % at 10 µM | AID 2282 | 43% of 1,200 active;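 active = signal rise of at least 3 SD above the untreated control mean, in both duplicate wells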;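 note: counter screen of KCNQ2 potentiator hits so any rise reflects channel-independent effects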
KCNQ1 sel pot: human KCNQ1 counter-target activity of KCNQ2 potentiators. CHO KCNQ1 stable, FluxOR thallium flux fluorescence; beyond 3SD, as % of vehicle-control signal. AID 2283. 28% of 1,200 active. activation over 3SD threshold, % at 10 µM. shares compounds with KCNQ2 pot;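 active = fluorescence ratio rise of at least 3 SD of vehicle wells above their mean, in both replicate wells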
KCNQ2 pot confirm: rat KCNQ2 channel potentiator confirmation; potentiation, less the hit threshold, % at 10 µM; CHO-KCNQ2 cells, FluxOR thallium flux fluorescence; 68% of 1,200 active; AID 2287; shares compounds with KCNQ2 pot;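 active = fluorescence ratio rising 3 SD or more over the vehicle control mean in both replicates, plus primary screen hit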;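 note: peak minus minimum thallium fluorescence divided by baseline after K/Tl stimulus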
Kir21 spec: selectivity of KCNQ2 potentiators: effect on mouse Kir2.1; HEK293 Kir2.1, FluxOR thallium flux fluorescence; shares compounds with KCNQ2 pot; activity over 3SD threshold, % at 10 µM; AID 2345; 2% of 1,200 active;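 active = fluorescence ratio rise of at least 3 SD above the vehicle-control mean, seen in both replicates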
KCNQ2 W236L MoA: rat KCNQ2 W236L mutant potentiation by KCNQ2 potentiators. shares compounds with KCNQ2 pot. CHO KCNQ2-W236L, automated patch clamp current. current increase over 3SD of negative controls (%), hits give high values, % at 25 µM. 10% of 940 active;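 active = current increase at least 3 SD of the untreated controls above them in both duplicate recordings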
A number is an active result; – = inactive; · = no result shown.

SMILES | KCNQ2 pot | KCNQ2 inh | Kir21 confirm | HEK293 Tl flux | others
CN(C)CCOC(=O)c1cn(Cc2ccccc2)c2ccccc12 | · | – | 52% | –
CCN(CC)C(=O)c1ccc(NC(=O)Nc2ccccc2F)cc1 | – | – | · | ·
O=c1nc(/C=C/c2ccc(Cl)cc2Cl)cc(C(F)(F)F)[nH]1 | – | – | · | ·
COc1cc(CN2CCCC(C(=O)c3sccc3C)C2)cc(OC)c1O (centres undefined) | – | – | · | ·
COc1ccc(-[n+]2c(-c3ccccc3)cc(-c3ccccc3)cc2-c2ccccc2)cc1 | – | -8.37 | 26.5% | –
CCC(=O)c1cn(Cc2ccccc2)c2ccccc12 | – | – | · | ·
Cc1c(C(=O)c2cccc3ccccc23)c2cccc3c2n1[C@H](CN1CCOCC1)CO3 | · | – | · | ·
CN1CCN(C(=O)COc2ccc(S(=O)(=O)NC3CCCCC3)cc2Cl)CC1 | – | – | · | ·
COc1ccc(CNCCc2ccc3c(c2)OCO3)cc1Br | · | – | 16.5% | –
COc1cccc(CNCCc2c[nH]c3ccccc23)c1 | – | – | · | ·
CC1CCCCC1NC(=O)CNC(=S)N1CC2CC(C1)c1cccc(=O)n1C2 (centres undefined) | · | – | · | ·
O=[N+]([O-])c1ccc2nc(N3CCNCC3)ccc2c1 | · | – | · | ·
CC(=O)OC(C)(C)/C=C/C(=O)C(C)(O)C1[C@H](O)C[C@@]2(C)C3CC=C4C(CC[C@@H](O)C4(C)C)[C@]3(CO)C(=O)C[C@]12C (some centres undefined) | 7.1 | – | – | – | CHO-K1 ctr=–;KCNQ1 sel pot=–;KCNQ2 pot confirm=9.0;Kir21 spec=–;KCNQ2 W236L MoA=–
N#CC(C#N)=NNc1ccc(-n2ccc(C(F)(F)F)n2)cc1 | – | – | 60% | 73%
Cc1ccccc1N1CCN(C2CCCN(C(=O)Cc3c(C)noc3C)C2)CC1 (centres undefined) | – | – | · | ·
CCOC(=O)c1ccc(-[n+]2c(-c3ccccc3)cc(-c3ccccc3)cc2-c2ccccc2)cc1 | – | -8.5 | 39% | –
O=[N+]([O-])c1ccc(-[n+]2c(-c3ccccc3)cc(-c3ccccc3)cc2-c2ccccc2)cc1 | – | – | · | ·
CC(=O)c1cn(CC(=O)NCCc2c[nH]c3ccccc23)c2ccccc12 | – | – | · | ·
Cc1c2cnn(CC(=O)N3CCC4(CC3)OCCO4)c(=O)c2c(C)n1Cc1cccc(Cl)c1 | – | – | · | ·
O=C(CCCN1CCC2(CC1)C(=O)NCN2c1ccccc1)c1ccc(F)cc1 | 6.05 | – | – | – | CHO-K1 ctr=5.3;KCNQ1 sel pot=63.7;KCNQ2 pot confirm=16.9;Kir21 spec=–;KCNQ2 W236L MoA=–
Cc1nn(Cc2c(Cl)cccc2Cl)c(Cl)c1C(=O)O | – | – | · | ·
CCn1c(O)c(C=NCCN2CCOCC2)c(=O)[nH]c1=S | · | – | · | ·
CCN1CCC2(CC1)NC(=O)c1ccccc1O2 | · | – | · | ·
CC1=CC2/C=C(\C)CCC(O)C(O)/C=C/C(=O)C23C(=O)NC(CC(C)C)C3C1C (centres undefined) | · | – | 63.5% | –
COc1cccc(C(=O)C2CCCN(Cc3ccc(F)cc3)C2)c1 (centres undefined) | – | – | · | ·
SMILES | KCNQ2 pot | KCNQ2 inh | Kir21 confirm | HEK293 Tl flux | others
COc1ccc(CN2CCCC(C(=O)c3sccc3C)C2)cc1O (centres undefined) | – | – | 56.5% | –
CN(C)C(=O)Oc1ccc(Br)c2ccccc12 | – | – | · | ·
CCOc1cccc(CNCCc2c(C)[nH]c3ccc(OC(F)(F)F)cc23)c1O | · | – | 22% | –
O=C(Cn1ncc2c3ccccc3n(Cc3cccc(Cl)c3)c2c1=O)N1CCC2(CC1)OCCO2 | 13 | – | – | – | CHO-K1 ctr=109;KCNQ1 sel pot=–;KCNQ2 pot confirm=58;Kir21 spec=–;KCNQ2 W236L MoA=–
CC(=O)c1ccc(-c2ccccc2)cc1 | – | – | · | ·
COc1ccc2[nH]c(C)c(CCNCc3cc(OC)c(OC)c(OC)c3)c2c1 | · | – | · | ·
